GLS inhibitor: qHTS for Inhibitors of Glutaminase (GLS). Potency, µM (highest dose often 45.5 µM), for inactives: top-dose activity change, negative = inhibition, usual class: inhibitors. Glutaminase kidney isoform, mitochondrial (Homo sapiens), O94925. AID 624170, 2012. GLS enzymatic activity, qHTS titration. 410,000 tested, 0.21% active; also: % is scaled to controls: 0 for no effect and ±100 for the full control effect
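Coupled fluorescence readout: glutamate oxidase/HRP/Amplex Red detect glutamate formed by hKGA from L-glutamine (1 mM solution added). Buffer 45 mM KH2PO4 pH 8.2, 0.02% Tween-20; reads at t0 and 30 min RT.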
G9a inh: qHTS Assay for Inhibitors of Histone Lysine Methyltransferase G9a. G9a H3K9 monomethylation, AlphaScreen, 2 h. Potency, µM (highest dose often 102 µM), without a hit: top-dose activity, negative = inhibition, most hits filed as inhibitors. 350,000 tested, 8.8% active. AID 504332, 2011; also: % is scaled to controls: 0 for no effect and ±100 for the full control effect; nearly all actives have a fitted effect of over 75% in size
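Enzyme 20 nM + cpd, 15 min RT; add b-H3K9 pep 500 nM / SAM 20 uM; 2 h RT; anti-H3K9me1 Ab 0.5 ug/mL + SA donor / anti-rabbit acceptor beads 20 ug/mL each, 10 min; AlphaScreen read.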
BAZ2B inh: qHTS Assay for Inhibitors of BAZ2B; AID 504333, 2011; Potency, µM (titrated, usually from 114 µM), without a hit: at the highest dose activity change, negative = inhibition, most hits filed as inhibitors; 360,000 tested, 4.4% active; AlphaScreen BAZ2B-H3K14Ac peptide displacement; Bromodomain adjacent to zinc finger domain protein 2B (Homo sapiens), Q9UIF8; also: % is scaled to controls: 0 for no effect and ±100 for the full control effect; nearly all actives have a fitted effect of over 60% in size
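BAZ2B 50 nM plus b-H3(5-23)K14Ac 50 nM, PBS pH 7.4/0.01% Tween-20, 30 min RT; compound added (max 110 uM), 30 min RT; streptavidin donor/Ni-chelate acceptor beads 10 ug/mL final, 20 min dark; AlphaScreen read.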
JMJD2A Tudor: qHTS Assay for Inhibitors of JMJD2A-Tudor Domain | Lysine-specific demethylase 4A (Homo sapiens), O75164 | AlphaScreen JMJD2A-Tudor / H3K4me3 peptide binding | Potency, µM (top dose mostly 114 µM), without a hit: at the top dose activity change, negative = inhibition, hits mostly inhibitors | 390,000 tested, 4.4% active; also: % is scaled to controls: 0 for no effect and ±100 for the full control effect; nearly all actives have a fitted effect of over 50% in size
Target sequence (O75164 whole entry, looked up, the tested form may be a part): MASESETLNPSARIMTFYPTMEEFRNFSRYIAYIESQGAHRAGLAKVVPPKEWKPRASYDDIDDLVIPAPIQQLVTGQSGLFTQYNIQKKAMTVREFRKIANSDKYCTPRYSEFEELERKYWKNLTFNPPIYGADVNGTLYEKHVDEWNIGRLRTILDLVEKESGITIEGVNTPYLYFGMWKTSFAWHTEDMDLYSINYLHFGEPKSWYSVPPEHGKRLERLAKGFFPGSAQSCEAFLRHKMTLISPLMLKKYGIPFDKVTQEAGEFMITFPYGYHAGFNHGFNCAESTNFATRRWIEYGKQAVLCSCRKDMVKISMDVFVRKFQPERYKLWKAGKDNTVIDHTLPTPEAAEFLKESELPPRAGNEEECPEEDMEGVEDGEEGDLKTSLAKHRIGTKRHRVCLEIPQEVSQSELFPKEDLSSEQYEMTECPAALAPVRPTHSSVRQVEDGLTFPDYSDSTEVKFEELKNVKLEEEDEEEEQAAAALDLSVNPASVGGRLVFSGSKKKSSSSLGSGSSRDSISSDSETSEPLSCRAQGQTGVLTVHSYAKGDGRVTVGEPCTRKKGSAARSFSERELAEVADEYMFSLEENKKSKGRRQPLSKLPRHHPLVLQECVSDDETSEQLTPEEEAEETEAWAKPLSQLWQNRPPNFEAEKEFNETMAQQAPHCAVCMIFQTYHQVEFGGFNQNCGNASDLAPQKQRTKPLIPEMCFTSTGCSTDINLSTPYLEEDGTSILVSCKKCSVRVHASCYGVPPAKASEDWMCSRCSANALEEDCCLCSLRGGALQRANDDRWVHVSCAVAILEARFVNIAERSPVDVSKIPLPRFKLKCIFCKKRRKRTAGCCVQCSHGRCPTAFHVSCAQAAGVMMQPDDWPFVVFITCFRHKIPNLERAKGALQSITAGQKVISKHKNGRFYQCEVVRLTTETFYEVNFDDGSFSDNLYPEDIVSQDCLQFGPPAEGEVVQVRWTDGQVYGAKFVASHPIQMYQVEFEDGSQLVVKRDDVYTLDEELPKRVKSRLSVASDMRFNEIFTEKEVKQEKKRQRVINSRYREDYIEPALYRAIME
HP1b chromo inh: HTS for Inhibitors of HP1-beta Chromodomain Interactions with Methylated Histone Tails; Chromobox protein homolog 1 (Homo sapiens), P83916; AlphaScreen HP1-beta / biotin-H3K9me3 peptide binding; Potency, µM (highest dose often 114 µM), for inactives: at the highest dose activity change, negative = inhibition, actives largely listed as inhibitors; 390,000 tested, 0.56% active; AID 540317, 2011; also: nearly all actives have a fitted effect of over 70% in size
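Compound inhibition of the preformed complex between 50 nM HP1-beta and 50 nM biotinylated H3K9me3 peptide was read by AlphaScreen. Buffer was PBS pH 7.4 with 0.01% Tween-20. Incubations ran 30 min at room temperature, with 10 ug/mL donor/acceptor beads.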
Numbers without * were called inactive; ? = inconclusive; nt = no result given; [ ] = another dose, or the depositor's remark. Shown are actives, neighbours in structure and some others; about 10% of the full set was active somewhere. Calls follow the shape of the dose curve; as a rule, active = well fitted curve in the direction sought with a large enough effect; inconclusive = small, poorly fitted or top-dose-only effect, or another doubt; inactive = no such curve, though single readings can be large; an effect the other way counts as inactive or inconclusive. Potency is read from the fitted curve at half-maximal effect.

SMILES	GLS inhibitor	G9a inh	BAZ2B inh	JMJD2A Tudor	HP1b chromo inh
Cc1ccccc1NC(=S)C1=C(O)c2sccc2N(C)S1(=O)=O	53%	22µM*	?	?	2%
CC(C)(C)NC(=O)c1cc(Cl)ccc1[N+](=O)[O-]	8%	-4%[59 µM]	11%	-9%	15%
C(=C\c1ccccc1)/CN1CCN(C(c2ccccc2)c2ccccc2)CC1	7%	-45%	?	-22%	17%
Cn1c(SCc2nn[nH]n2)nc2c1c(=O)n(Cc1ccccc1Cl)c(=O)n2C	11µM*	?	0%	-33%	23%
COc1ccc(-c2csc(NC(=O)CN3C(=O)NC4(CCCC4)C3=O)n2)cc1	9%	-28%	-5%	-3%	15%
CC1(C)CCC(C)(C)NC(=S)N1	-2%	9%[59 µM]	0%	1%	27%
CC(=O)N(Cc1ccc(F)cc1)c1cccc(C)c1C	-4%	39%	-13%	-1%	47%
O=C(Cc1c(Cl)cccc1Cl)OCc1ccccn1	0%	10%	2%	15%	17%
C/C(=N\Nc1ccccc1C)c1cccnc1	-25%	1.4µM*	?	50µM*	11%
COc1ccc(C(=O)Nc2nc3ccc(S(C)(=O)=O)cc3s2)cc1	5%	?	11%	-1%	42%
COc1ccc(-c2nc(SCC(=O)Nc3ccc4c(c3)OCCO4)c(-c3ccccc3)[nH]2)cc1	-11%	-12%[59 µM]	-2%	-24%	18%
CNC(=O)COc1coc(CN2CCN(C(=O)c3ccco3)CC2)cc1=O	-4%	8%[0.501 µM]	0%	-5%	32%
Cc1ccc(NC(=O)C2CC2c2ccccc2)c([N+](=O)[O-])c1 (configuration not stated)	-2%	40µM*	?	?	-11%
COc1cc(/C=N/NC(=O)c2cccc(NC(=O)c3ccccc3C)c2)ccc1O	4%	14%	0%	?	-5%
O=c1c2ccccc2cnn1Cc1n[nH]c(=S)n1-c1ccc(F)c(Cl)c1	-1%	3.2µM*	-25%	7.9µM*	32%
CCOC(=O)C1=C(C)NC(SC)=NC1c1ccc(OC)cc1 (configuration not stated)	19%	?	3%	-20%	29%
COc1ccnc(CSC(N)=Nc2ccc(F)cc2)c1	15%	7.1µM*	50µM*	22µM*	-11%
CCN(CC)CCNC(C(=O)Nc1ccc([N+](=O)[O-])cc1Br)c1ccccc1 (configuration not stated)	-8%	?	?	-19%	10%
Cc1cc2cc(CCNC(=O)c3ccc(S(=O)(=O)N4CCOCC4)cc3)c(=O)[nH]c2cc1C	5%	29%[12.7 µM]	-3%	-17%	13%
CC1Cc2cc(S(=O)(=O)NCc3ccc(N(C)C)cc3)ccc2N1C(=O)C1CCC1 (configuration not stated)	-3%	11µM*	35µM*	45µM*	-21%
CC(=O)NC(=S)Nc1ccc(NC(=O)c2cccs2)cc1	8%	?	2%	-13%	29%
CCOC(=O)c1cnc(SC2CC(=O)N(c3cccc(OC)c3)C2=O)nc1N (configuration not stated)	8%	35µM*	0%	-15%	41%
O=S(=O)(/N=C/c1c(O)ccc2ccccc12)c1cccs1	nt	1.4µM*	9%	nt	nt
O=[N+]([O-])c1cccc(N/N=C/c2ccc(N3CCOCC3)cc2)c1	13%	40µM*	18µM*	35µM*	40µM*
COc1ccc(CNC(=O)CN2C(=O)NC(c3ccccc3)(c3ccccc3)C2=O)cc1OC	4%	nt	nt	-26%	7%
Cc1c(-c2ccc(Br)cc2)nc2ccccn12	13%	45µM*	-5%	-19%	-8%
COC(=O)c1ccc(CCc2cc(O)c(Br)cc2O)cc1	?	nt	nt	2.8µM*	?
COc1ccc(Cl)cc1S(=O)(=O)NC(C)C(=O)NCc1ccc2c(c1)OCO2 (configuration not stated)	-18%	13%	3%	50µM*	8%

Screens deposited in PubChem by National Center for Advancing Translational Sciences (NCATS).
